Experimental data reported in PubChem BioAssay (Tox21).
Records with an inconclusive call do not appear. Active and inactive are the calls of the source. Unless noted, the call rests on the fitted dose curve; in most records, active means well fitted curve in the direction sought with a large enough effect in the repeat runs; inconclusive means weak or mixed curves; inactive means no such curve, though single readings can be large; an effect the other way counts as inactive or inconclusive.

How the values were obtained:
[1] = qHTS assay to identify small molecule agonists of the androgen receptor (AR) signaling pathway in the presence of an antagonist - cell viability counter screen (AID 1259379);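 further: MDA-kb2 human breast cancer cells carrying an MMTV luciferase reporter; series mostly up to about 92 µM; nearly all actives have a fitted effect of over 25% in size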
Method in brief: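 Nilutamide-containing (3.0uM final) MDA-kb2 cultures, 3,000 cells/well, were treated with compounds across 15 concentrations. After 16 hr at 37C with no CO2, cell viability was determined by CellTiter-Fluor fluorescence in the luciferase assay wells.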

[2] = qHTS assay to identify small molecule agonists of the estrogen receptor beta (ER-beta) signaling pathway - cell viability counter screen (AID 1259380); further: nearly all actives have a fitted effect of over 30% in size; further: potency means the concentration at half of the fitted maximal effect
Method in brief: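 Steps: plate ER-beta-UAS-bla HEK293T cells, rest 6 hr; add compounds in DMSO; incubate 16 hr at 37C, 5% CO2; add FRET substrate 2 hr; add CellTiter-Glo, wait 30 min at room temperature; read luminescence.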

[3] = qHTS assay to identify small molecule antagonists of the estrogen receptor beta (ER-beta) signaling pathway - cell viability counter screen (AID 1259382);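 further: HEK293T cells carrying ER-beta-UAS-bla reporter stimulated with estradiol; series mostly up to about 92 µM; nearly all actives have a fitted effect of over 55% in size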
Method in brief: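 Viability is scored by CellTiter-Glo luminescence (30 min, room temperature) in ER-beta-UAS-bla HEK293T wells already read for reporter fluorescence. Compound exposure lasts 16 hr at 37C alongside 1nM 17-beta-estradiol in charcoal-stripped serum medium.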

[4] = molecular target: Estrogen receptor (Homo sapiens) (UniProt P03372); experiment: qHTS assay to identify small molecule agonists of the estrogen receptor alpha (ER-alpha) signaling pathway in the presence of an antagonist (AID 1259383; calls by dose curve; further: top concentration of the series differs between compounds; nearly all actives have a fitted effect of over 15% in size)
Method in brief: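 Readout was ERE-driven luciferase luminescence in VM7Luc4E2 cells, which express full-length ER-alpha endogenously. Compounds were tested at 15 concentrations for 22hr alongside 10.0nM ICI-182,780 (final concentration).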

[5] = qHTS assay to identify small molecule agonists or antagonists of the thyroid stimulating hormone receptor (TSHR) signaling pathway - wild type cell line counter screen (AID 1259384; calls by dose curve)
Method in brief: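 Counter screen in untransfected Hek293: compounds (15-point titration, triplicate) plus phosphodiesterase inhibitor Ro20-1724 added after 18 h plating; 30 min RT. Intracellular cAMP via competitive d2/cryptate immunoassay, 1 h incubation.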

[6] = qHTS assay to identify small molecule agonists of the estrogen receptor alpha (ER-alpha) signaling pathway in the presence of an antagonist - cell viability counter screen (AID 1259386);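 further: cells exposed to compounds for 22 h at 37 °C before the viability read; nearly all actives have a fitted effect of over 30% in size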; further: potency means the concentration at half of the fitted maximal effect; on activity change, negative = cytotoxicity: series mostly up to about 92 µM
Method in brief: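 In this counter screen, compound effects on VM7Luc4E2 viability were tested in the presence of the antagonist ICI-182,780 at 10.0nM final. Compounds were dosed at 15 concentrations, exposure lasted 22hr, and the CellTiter-Fluor signal was read.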

[7] = molecular target: Progesterone receptor (Homo sapiens) (UniProt P06401); experiment: qHTS assay to identify small molecule agonists of the progesterone receptor (PR) signaling pathway (AID 1346784; calls by dose curve; further: nearly all actives have a fitted effect of over 30% in size; further: potency means the concentration at half of the fitted maximal effect)
Method in brief: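 Beta-lactamase reporter read-out: after 16 hr compound treatment at 37C and a further 2 hr at room temperature with LiveBLAzer B/G FRET substrate, fluorescence was measured in PR-UAS-bla HEK 293T cells grown in 2% charcoal-stripped serum.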

[8] = molecular target: Progesterone receptor (Homo sapiens) (UniProt P06401); experiment: qHTS assay to identify small molecule antagonists of the progesterone receptor (PR) signaling pathway (AID 1346795; active means well fitted inhibition curve with a large enough effect in the signal ratio in the repeat runs, not every such curve was filed as active; the % refers to the signal ratio)
Method in brief: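 Read-out is fluorescence from the LiveBLAzer B/G FRET substrate, cleaved by a UAS-controlled beta-lactamase in PR-UAS-bla HEK293T cells after 16 hr exposure to compound plus 1 nM promegestone (final), followed by 2 hr at room temperature.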

[9] = qHTS assay to identify small molecule antagonists of the progesterone receptor (PR) signaling pathway - cell viability counter screen (AID 1346798); further: nearly all actives have a fitted effect of over 50% in size; further: potency means the concentration at half of the fitted maximal effect;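 on activity change, negative = cytotoxicity: HEK293T PR-UAS-bla cells stimulated with the agonist R5020; series mostly up to about 92 µM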
Method in brief: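 HEK293T PR-UAS-bla, 2% charcoal-stripped FBS; 4 hr pre-plate; cpd + R5020, 16 h 37C; LiveBLAzer read first; then CellTiter-Glo 30 min RT, luminescence.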

[10] = qHTS assay to identify small molecule agonists of the progesterone receptor (PR) signaling pathway - cell viability counter screen (AID 1346799; calls by dose curve; further: nearly all actives have a fitted effect of over 45% in size; further: potency means the concentration at half of the fitted maximal effect)
Method in brief: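 Luminescence from CellTiter-Glo, added after the beta-lactamase FRET read in the same wells, gave cytotoxicity in PR-UAS-bla HEK293T cells treated with compounds for 16 hr at 37C.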

[11] = qHTS assay to identify small molecule antagonists of the TGF-beta/Smad signaling pathway - cell viability counter screen (AID 1346824); further: nearly all actives have a fitted effect of over 50% in size
Method in brief: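 Cytotoxicity counter-screen run in the same wells as the beta-lactamase Smad reporter read: CellTiter-Glo luminescence after 30 min at room temperature. HEK 293T SBE-bla cells had 5 hr compound exposure at 37 C with TGF-beta1 (0.25 ng/mL stock).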

[12] = qHTS assay to identify small molecule agonists of the TGF-beta/Smad signaling pathway (AID 1346859; active means well fitted activation curve with a large enough effect in the signal ratio in the repeat runs, not every such curve was filed as active; the % refers to the signal ratio; further: series mostly up to about 77 µM)
Method in brief: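 SBE-bla HEK 293T, 4,000 cells/well, plated o/n; cpd in DMSO, 5 hr, 37 C/5% CO2; B/G FRET substrate 2 hr RT; ex 405, em 460/530 nm.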

[13] = Human pregnane X receptor (PXR) small molecule agonists, qHTS cell viability counter screen (AID 1346977); further: nearly all actives have a fitted effect of over 50% in size
Method in brief: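 PXR-Luc HepG2, 2,000 cells/well, 5% charcoal-stripped FBS; 5hr settle; cpd 24hr, 37C/5% CO2; CellTiter-Fluor at 23hr, read 1hr later (fluorescence).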

[14] = molecular target: Androgen receptor (Homo sapiens) (UniProt P10275); experiment: qHTS assay to identify small molecule agonists of the androgen receptor (AR) signaling pathway in the presence of an antagonist (AID 1259381; calls by dose curve; further: nearly all actives have a fitted effect of over 15% in size; further: potency means the concentration at half of the fitted maximal effect)
Method in brief: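 Reporter-gene luminescence from MDA-kb2 cells exposed 16hr at 37C (0% CO2) to 15-point compound titrations with 3.0uM final nilutamide as AR antagonist.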

[15] = qHTS assay to identify small molecule agonists of the TGF-beta/Smad signaling pathway - cell viability counter screen (AID 1346829); further: top concentration of the series differs between compounds; nearly all actives have a fitted effect of over 45% in size
Method in brief: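 In parallel with the Smad reporter read, viability of HEK 293T cells stably carrying SBE-bla is quantified by ATP luminescence following 5 hr compound treatment.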

[16] = molecular target: Thyrotropin-releasing hormone receptor (Homo sapiens) (UniProt P34981); experiment: qHTS assay to identify small molecule antagonists of the thyrotropin-releasing hormone receptor (TRHR) signaling pathway (AID 1346877; active means well fitted inhibition curve with a large enough effect in the repeat runs, not every such curve was filed as active; further: series mostly up to about 51 µM)
Method in brief: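 Kinetic fluorescence (3 min, 1 s resolution) following stimulation with TRH at 1 nM final; HEK293 cells bearing human TRHR; 5 min compound preincubation at RT; concentration-response over 15 points, triplicates.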

[17] = molecular target: Thyrotropin-releasing hormone receptor (Homo sapiens) (UniProt P34981); experiment: qHTS assay to identify small molecule agonists of the thyrotropin-releasing hormone receptor (TRHR) signaling pathway (AID 1346891; calls by dose curve; further: series mostly up to about 58 µM)
Method in brief: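 Intracellular calcium rise, read as fluorescence every second for 3 min, served as the agonist signal in dye-loaded HEK293 cells expressing TRHR; each compound ran at 15 concentrations in triplicate.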

[18] = molecular target: Thyrotropin receptor (Homo sapiens) (UniProt P16473); experiment: qHTS assay to identify small molecule antagonists of the thyroid stimulating hormone receptor (TSHR) signaling pathway (AID 1259385; calls by dose curve; further: nearly all actives have a fitted effect of over 20% in size)
Method in brief: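 Antagonist mode: compound-treated TSHR-expressing HEK293 cells were stimulated with 1.5 ng/mL TSH (final) in presence of Ro20-1724 for 30 min at RT. HTRF cAMP detection after 1 h; each compound tested at 15 concentrations, triplicate.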
On the % scale 0 is the no-effect control and ±100 the full control effect.

Sequence of Thyrotropin receptor (Homo sapiens) (P16473 whole entry, looked up): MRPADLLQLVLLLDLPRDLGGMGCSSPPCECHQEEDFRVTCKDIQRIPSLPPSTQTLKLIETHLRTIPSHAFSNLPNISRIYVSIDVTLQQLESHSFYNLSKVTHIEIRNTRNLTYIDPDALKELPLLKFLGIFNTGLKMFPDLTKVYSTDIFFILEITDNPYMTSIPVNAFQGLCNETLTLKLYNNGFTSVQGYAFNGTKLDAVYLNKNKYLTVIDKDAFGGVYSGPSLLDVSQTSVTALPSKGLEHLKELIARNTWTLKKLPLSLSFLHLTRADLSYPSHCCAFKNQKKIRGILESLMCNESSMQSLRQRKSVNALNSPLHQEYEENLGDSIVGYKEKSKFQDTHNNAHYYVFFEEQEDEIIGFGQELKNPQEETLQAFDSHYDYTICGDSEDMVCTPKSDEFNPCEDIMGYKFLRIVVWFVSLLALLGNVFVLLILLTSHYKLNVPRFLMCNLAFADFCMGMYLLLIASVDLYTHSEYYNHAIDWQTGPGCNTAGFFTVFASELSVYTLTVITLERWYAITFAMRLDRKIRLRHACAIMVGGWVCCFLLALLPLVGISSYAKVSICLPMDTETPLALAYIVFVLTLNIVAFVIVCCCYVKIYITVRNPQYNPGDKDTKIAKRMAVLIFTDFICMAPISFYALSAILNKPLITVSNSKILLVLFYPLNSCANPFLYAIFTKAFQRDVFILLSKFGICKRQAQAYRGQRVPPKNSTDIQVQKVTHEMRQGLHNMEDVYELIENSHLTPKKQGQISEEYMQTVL
Sequence of Androgen receptor (Homo sapiens) (P10275 whole entry, looked up): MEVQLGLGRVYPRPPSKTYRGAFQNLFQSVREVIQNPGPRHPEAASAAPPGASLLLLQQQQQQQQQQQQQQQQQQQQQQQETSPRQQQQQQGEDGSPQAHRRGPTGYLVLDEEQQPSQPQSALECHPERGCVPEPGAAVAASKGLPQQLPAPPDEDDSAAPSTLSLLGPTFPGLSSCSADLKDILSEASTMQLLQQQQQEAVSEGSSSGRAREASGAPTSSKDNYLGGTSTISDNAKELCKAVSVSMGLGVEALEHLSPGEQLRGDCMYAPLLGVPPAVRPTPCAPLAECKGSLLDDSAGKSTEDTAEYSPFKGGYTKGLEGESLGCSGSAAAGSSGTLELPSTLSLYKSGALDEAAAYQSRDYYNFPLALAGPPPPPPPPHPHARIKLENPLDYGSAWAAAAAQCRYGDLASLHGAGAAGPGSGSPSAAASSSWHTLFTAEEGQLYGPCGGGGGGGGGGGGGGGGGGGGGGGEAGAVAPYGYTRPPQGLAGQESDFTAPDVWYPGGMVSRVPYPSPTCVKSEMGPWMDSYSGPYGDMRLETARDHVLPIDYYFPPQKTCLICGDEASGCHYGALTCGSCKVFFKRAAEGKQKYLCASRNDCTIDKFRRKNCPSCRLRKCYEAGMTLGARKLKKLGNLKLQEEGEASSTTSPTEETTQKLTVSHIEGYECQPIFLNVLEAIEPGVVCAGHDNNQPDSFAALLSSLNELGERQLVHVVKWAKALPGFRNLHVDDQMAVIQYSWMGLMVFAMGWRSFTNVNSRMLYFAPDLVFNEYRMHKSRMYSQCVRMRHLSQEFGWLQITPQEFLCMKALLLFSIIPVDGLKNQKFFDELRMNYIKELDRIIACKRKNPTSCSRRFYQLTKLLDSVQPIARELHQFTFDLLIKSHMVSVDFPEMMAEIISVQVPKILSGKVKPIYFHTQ
Sequence of Progesterone receptor (Homo sapiens) (P06401 whole entry, looked up): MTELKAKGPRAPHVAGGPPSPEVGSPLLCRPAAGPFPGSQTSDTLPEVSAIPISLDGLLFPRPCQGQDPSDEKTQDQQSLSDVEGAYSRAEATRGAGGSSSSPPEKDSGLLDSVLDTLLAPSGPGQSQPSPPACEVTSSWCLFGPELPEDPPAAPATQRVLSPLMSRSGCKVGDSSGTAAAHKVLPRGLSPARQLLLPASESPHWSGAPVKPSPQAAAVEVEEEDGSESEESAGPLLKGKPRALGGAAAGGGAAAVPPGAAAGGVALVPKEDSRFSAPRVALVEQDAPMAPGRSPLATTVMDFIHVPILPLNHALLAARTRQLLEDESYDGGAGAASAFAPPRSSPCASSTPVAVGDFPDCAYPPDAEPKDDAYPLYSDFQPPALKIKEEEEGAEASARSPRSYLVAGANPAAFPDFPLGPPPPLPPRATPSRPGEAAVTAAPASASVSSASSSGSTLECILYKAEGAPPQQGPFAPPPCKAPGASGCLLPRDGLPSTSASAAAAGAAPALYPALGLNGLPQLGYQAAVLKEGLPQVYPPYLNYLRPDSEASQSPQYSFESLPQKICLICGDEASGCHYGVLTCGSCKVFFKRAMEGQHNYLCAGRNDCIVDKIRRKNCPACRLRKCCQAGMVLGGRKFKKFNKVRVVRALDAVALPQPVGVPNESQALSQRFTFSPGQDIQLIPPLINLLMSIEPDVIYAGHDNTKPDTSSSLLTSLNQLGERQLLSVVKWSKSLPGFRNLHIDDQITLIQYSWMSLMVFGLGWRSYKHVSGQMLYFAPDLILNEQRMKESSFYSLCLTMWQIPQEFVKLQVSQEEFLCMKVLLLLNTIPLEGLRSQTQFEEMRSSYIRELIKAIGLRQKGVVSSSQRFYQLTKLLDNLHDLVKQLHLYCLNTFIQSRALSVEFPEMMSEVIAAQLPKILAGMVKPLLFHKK
Sequence of Estrogen receptor (Homo sapiens) (P03372 whole entry, looked up): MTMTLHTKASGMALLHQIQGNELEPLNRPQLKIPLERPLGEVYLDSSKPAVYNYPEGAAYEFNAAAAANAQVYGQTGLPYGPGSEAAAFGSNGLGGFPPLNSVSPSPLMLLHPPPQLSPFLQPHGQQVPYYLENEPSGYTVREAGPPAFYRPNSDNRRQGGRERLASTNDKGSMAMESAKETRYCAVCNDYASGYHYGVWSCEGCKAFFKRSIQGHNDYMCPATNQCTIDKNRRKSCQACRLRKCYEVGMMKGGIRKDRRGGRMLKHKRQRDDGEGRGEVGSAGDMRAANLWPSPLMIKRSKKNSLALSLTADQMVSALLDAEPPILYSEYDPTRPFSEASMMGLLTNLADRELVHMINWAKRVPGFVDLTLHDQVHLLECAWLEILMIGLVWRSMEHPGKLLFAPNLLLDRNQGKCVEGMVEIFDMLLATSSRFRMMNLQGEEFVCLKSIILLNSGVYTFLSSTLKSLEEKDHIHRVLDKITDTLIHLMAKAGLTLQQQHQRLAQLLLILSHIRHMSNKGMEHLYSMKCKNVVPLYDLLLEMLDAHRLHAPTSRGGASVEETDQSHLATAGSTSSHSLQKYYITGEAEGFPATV
Sequence of Thyrotropin-releasing hormone receptor (Homo sapiens) (P34981 whole entry, looked up): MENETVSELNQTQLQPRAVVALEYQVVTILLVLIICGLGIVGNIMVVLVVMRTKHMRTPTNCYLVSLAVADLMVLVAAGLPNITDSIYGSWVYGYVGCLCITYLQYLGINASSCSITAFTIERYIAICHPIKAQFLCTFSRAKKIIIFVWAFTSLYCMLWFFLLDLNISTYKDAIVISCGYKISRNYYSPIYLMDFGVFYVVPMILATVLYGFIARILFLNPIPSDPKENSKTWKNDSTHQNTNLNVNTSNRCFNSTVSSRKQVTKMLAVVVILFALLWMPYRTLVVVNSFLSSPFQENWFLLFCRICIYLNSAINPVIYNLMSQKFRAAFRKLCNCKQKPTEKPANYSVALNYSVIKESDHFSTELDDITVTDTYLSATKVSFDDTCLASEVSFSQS

Cc1ccc(N(CCO)CCO)cc1
inactive: Potency [1] | Potency [2] | Potency [3] | Potency [4] | Potency [5] | Potency [6] | Potency [7] | Potency [8] | Potency [9] | Potency [10] | outcome [11] | Potency [12] | Potency [13]

CCOC(=O)N1CCC(Nc2ccc(Cl)cc2N)CC1
inactive: Potency [1] | Potency [2] | Potency [14] | Potency [3] | Potency [4] | Potency [5] | Potency [6] | Potency [7] | Potency [9] | Potency [10] | outcome [11] | Potency [15] | outcome [16] | outcome [17]

O=C(O)/C=C/c1ccc(O)c(O)c1
inactive: Potency [1] | Potency [2] | Potency [14] | Potency [18] | Potency [6] | Potency [7] | Potency [8] | Potency [10] | outcome [11] | Potency [15] | Potency [12] | outcome [16] | outcome [17] | Potency [13]

CCC(Cl)CC(Cl)C(Cl)C(Cl)C(Cl)C(C)Cl (centres undefined)
inactive: activity change, negative = cytotoxicity [1] 2.03% [at 19 µM] | activity change, negative = cytotoxicity [2] -10.7% [at 19 µM] | activation [14] 4.69% [at 19 µM] | activation [4] 11.4% [at 19 µM] | cAMP activity change [5] 4.41% [at 18.9 µM, hits give high values] | activity change, negative = inhibition [18] -0.191% [at 19 µM] | activity change, negative = cytotoxicity [6] 5.27% [at 19 µM] | activation [7] -2.07% [at 19 µM] | activity change, negative = inhibition [8] -4% [at 18.9 µM] | activity change, negative = cytotoxicity [9] -5.89% [at 18.9 µM] | activity change, negative = cytotoxicity [10] 9.92% [at 19 µM] | viability change, negative = cytotoxic [11] -12.4% [at 15.8 µM] | activity change, negative = cytotoxicity [15] 0% [at 15.8 µM] | activity, negative = inhibition [16] 0.125% [at 10.5 µM] | activation [17] 0.352% [at 11.8 µM]

CC(C)(C(=O)c1cccnc1)c1cccnc1
inactive: Potency [1] | Potency [2] | Potency [3] | Potency [4] | Potency [5] | Potency [7] | Potency [9] | Potency [10] | Potency [15] | Potency [12] | outcome [16] | outcome [17] | Potency [13]

Nc1cccc2c(N)cccc12
active: Potency [2] 4.86 µM | Potency [14] 54.5 µM | Potency [6] 48.6 µM | Potency [7] 1.93 µM
inactive: Potency [1] | Potency [4] | Potency [15] | Potency [12]

CC(C)OC(=O)c1ccccc1C(=O)OC(C)C
inactive: Potency [1] | Potency [2] | Potency [3] | Potency [4] | Potency [5] | Potency [18] | Potency [6] | outcome [11] | Potency [15] | Potency [12] | outcome [16] | outcome [17]
active: Potency [9] 61.1 µM | Potency [10] 43.3 µM

N[C@@H](Cc1cc(I)c(O)c(I)c1)C(=O)O
inactive: Potency [1] | Potency [2] | Potency [3] | Potency [4] | Potency [5] | Potency [18] | Potency [6] | Potency [7] | Potency [10] | outcome [11] | Potency [15] | Potency [12] | outcome [16] | outcome [17]

C=CC(=O)NC(C)C
inactive: Potency [1] | Potency [2] | Potency [3] | Potency [4] | Potency [5] | Potency [18] | Potency [6] | Potency [8] | Potency [9] | Potency [10] | outcome [11] | Potency [15] | Potency [12] | Potency [13]
